# Calls of active or inactive are those of the source. Rule for the calls: active = hit-call score of the fitted dose curve at least 0.9, where 1 is the maximum; inactive = score below 0.9.
# Tests used:
# [1] = read-out: Macrophage colony-stimulating factor (MCSF), CSF1 (gene 1435); experiment: BSK_hDFCGF_MCSF: BioMAP Diversity Plus: hDFCGF Assay for Macrophage colony-stimulating factor (MCSF) Biomarker Activity (AID 2283060); settings: primary human foreskin fibroblasts; actives raise or lower the signal
# Method in brief: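 M-CSF levels read by ELISA at 24 h post-dosing in human skin fibroblasts. Parallel cultures stained with SRB assessed cytotoxicity at the same time point; response fitted in both directions against the DMSO baseline.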
# [2] = BSK_hDFCGF_SRB: Viability Assessment in the BioMAP Diversity Plus: hDFCGF Assay (AID 2283061); settings: primary human foreskin fibroblasts;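 note: cells exposed to compound for 24 h before the read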
# Method in brief: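 Viability was read as total protein: after 10% TCA fixation, wells were stained with 0.1% sulforhodamine B and read at 560 nm. Primary human foreskin fibroblasts were dosed for 24 h, with bidirectional fitting versus DMSO.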
# [3] = read-out: TIMP metallopeptidase inhibitor 1 (TIMP1), TIMP1 (gene 7076); experiment: BSK_hDFCGF_TIMP1: BioMAP Diversity Plus: hDFCGF Assay for TIMP metallopeptidase inhibitor 1 (TIMP1) Biomarker Activity (AID 2283062); settings: primary human foreskin fibroblasts; actives raise or lower the signal
# Method in brief: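 TIMP-1 measured by ELISA 24 h after chemical dosing of primary human skin fibroblasts, with gain or loss fitted relative to DMSO. Parallel SRB staining (560 nm) monitored overt cytotoxicity.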
# [4] = read-out: Monokine induced gamma interferon (MIG), CXCL9 (gene 4283); experiment: BSK_hDFCGF_MIG: BioMAP Diversity Plus: hDFCGF Assay for Monokine induced gamma interferon (MIG) Biomarker Activity (AID 2283063); settings: primary human foreskin fibroblasts; actives raise or lower the signal
# Method in brief: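 Human primary foreskin fibroblasts in the hDFCGF system, exposed to test chemical for 24 h; MIG measured by ELISA. Bidirectional curve fitting against DMSO negative control as activity baseline.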
# [5] = read-out: Matrix Metallopeptidase 1 (MMP1), MMP1 (gene 4312); experiment: BSK_hDFCGF_MMP1: BioMAP Diversity Plus: hDFCGF Assay for Matrix Metallopeptidase 1 (MMP1) Biomarker Activity (AID 2283064); settings: primary human foreskin fibroblasts; actives raise or lower the signal
# Method in brief: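 Primary human foreskin fibroblasts exposed to chemicals for 24 h; MMP1 measured by ELISA. Cytotoxicity tracked by SRB staining in parallel cultures; bidirectional fit relative to DMSO.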
# [6] = read-out: Vascular cell adhesion molecule 1 (VCAM1), VCAM1 (gene 7412); experiment: BSK_hDFCGF_VCAM1: BioMAP Diversity Plus: hDFCGF Assay for Vascular cell adhesion molecule 1 (VCAM1) Biomarker Activity (AID 2283065); settings: primary human foreskin fibroblasts; actives raise or lower the signal
# Method in brief: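 ELISA readout of VCAM-1 on human dermal fibroblast primary cultures, 24 h after chemical exposure. Gain or loss of signal fitted in both directions against DMSO baseline.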
# [7] = read-out: Plasminogen activator inhibitor-1 (PAI1), SERPINE1 (gene 5054); experiment: BSK_hDFCGF_PAI1: BioMAP Diversity Plus: hDFCGF Assay for Plasminogen activator inhibitor-1 (PAI1) Biomarker Activity (AID 2283066); settings: primary human foreskin fibroblasts; actives raise or lower the signal
# Method in brief: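 Human foreskin fibroblasts in the hDFCGF system were dosed with compound for 24 h; PAI-1 was quantified by ELISA. Bidirectional curve fitting used DMSO as negative control and baseline.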
# [8] = read-out: Intercellular Adhesion Molecule 1 (ICAM1), ICAM1 (gene 3383); experiment: BSK_KF3CT_ICAM1: BioMAP Diversity Plus: KF3CT Assay for Intercellular Adhesion Molecule 1 (ICAM1) Biomarker Activity (AID 2283067); settings: primary human keratinocytes with fibroblasts; actives raise or lower the signal
# Method in brief: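 Cell-surface ICAM-1 was measured by ELISA 24 h after dosing primary human skin keratinocytes co-cultured with fibroblasts. Parallel SRB staining tracked overt cytotoxicity. Gain or loss of signal was fitted relative to DMSO.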
# [9] = BSK_KF3CT_SRB: Viability Assessment in the BioMAP Diversity Plus: KF3CT Assay (AID 2283069); settings: primary human keratinocytes with fibroblasts;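 note: total protein by sulforhodamine B staining as a cytotoxicity measure; read 24 h after compound addition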
# Method in brief: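 Human keratinocyte and foreskin fibroblast co-culture exposed to chemical for 24 h. Total protein measured in parallel cultures by 0.1% sulforhodamine B staining after 10% TCA fixation, read at 560 nm; bidirectional fit relative to DMSO.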
# [10] = read-out: Interleukin-1 alpha (IL1a), IL1A (gene 3552); experiment: BSK_KF3CT_IL1a: BioMAP Diversity Plus: KF3CT Assay for Interleukin-1 alpha (IL1a) Biomarker Activity (AID 2283070); settings: primary human keratinocytes with fibroblasts; actives raise or lower the signal
# Method in brief: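 Primary human keratinocyte plus foreskin fibroblast co-culture, dosed and measured at 24 h in 96-well plates. IL-1a level quantified by ELISA; bidirectional fit relative to DMSO.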
# [11] = read-out: TIMP metallopeptidase inhibitor 2 (TIMP2), TIMP2 (gene 7077); experiment: BSK_KF3CT_TIMP2: BioMAP Diversity Plus: KF3CT Assay for TIMP metallopeptidase inhibitor 2 (TIMP2) Biomarker Activity (AID 2283071); settings: primary human keratinocytes with fibroblasts; actives raise or lower the signal
# Method in brief: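 Human primary keratinocyte/foreskin fibroblast co-culture dosed with chemical and sampled at 24 h. TIMP-2 levels quantified by ELISA; bidirectional fitting against DMSO negative control as baseline.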
# [12] = read-out: Transforming growth factor beta 1 (TGFb1), TGFB1 (gene 7040); experiment: BSK_KF3CT_TGFb1: BioMAP Diversity Plus: KF3CT Assay for Transforming growth factor beta 1 (TGFb1) Biomarker Activity (AID 2283072); settings: primary human keratinocytes with fibroblasts; actives raise or lower the signal
# Method in brief: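 Human keratinocyte plus foreskin fibroblast primary co-culture, dosed with chemical for 24 h. TGF-b1 quantified by ELISA. Activity fitted bidirectionally against DMSO negative control as baseline.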
# [13] = read-out: C-C motif chemokine 2 (Homo sapiens) (UniProt P13500); experiment: BSK_KF3CT_MCP1: BioMAP Diversity Plus: KF3CT Assay for Monocyte Chemoattractant Protein 1 (MCP1/CCL2) Biomarker Activity (AID 2283073); settings: primary human keratinocytes with fibroblasts; actives raise or lower the signal
# Method in brief: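 ELISA read-out of MCP-1, 24 h post-dose, in primary human skin keratinocytes co-cultured with fibroblasts. Parallel SRB staining monitors cytotoxicity; changes fitted both directions relative to DMSO.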
# [14] = read-out: Matrix Metallopeptidase 9 (MMP9), MMP9 (gene 4318); experiment: BSK_KF3CT_MMP9: BioMAP Diversity Plus: KF3CT Assay for Matrix Metallopeptidase 9 (MMP9) Biomarker Activity (AID 2283074); settings: primary human keratinocytes with fibroblasts; actives raise or lower the signal
# Method in brief: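 Human keratinocyte and foreskin fibroblast co-culture exposed to chemicals for 24 h; MMP9 biomarker measured by ELISA, bidirectional fitting relative to DMSO; cytotoxicity tracked by SRB total protein staining in parallel cultures.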
# [15] = read-out: urokinase plasminogen activator (uPA), PLAU (gene 5328); experiment: BSK_KF3CT_uPA: BioMAP Diversity Plus: KF3CT Assay for urokinase plasminogen activator (uPA) Biomarker Activity (AID 2283075); settings: primary human keratinocytes with fibroblasts; actives raise or lower the signal
# Method in brief: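 Primary human keratinocyte/foreskin fibroblast co-culture exposed to chemical; uPA measured by ELISA at 24 h. Bidirectional fit versus DMSO, with parallel SRB total-protein staining for cytotoxicity.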
# CD40, CD40 (gene 958) = experiment: BSK_LPS_CD40: BioMAP Diversity Plus: LPS Assay for CD40 Biomarker Activity (AID 2283076); settings: primary human HUVEC with PBMC; actives raise or lower the signal
# Method in brief: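 In the LPS system of human endothelial cells with peripheral blood mononuclear cells, CD40 levels were read by ELISA 24 h post-treatment. Signal changes in either direction were fitted against the DMSO baseline, with parallel SRB protein staining.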
# [16] = read-out: E-selectin (Homo sapiens) (UniProt P16581); experiment: BSK_LPS_Eselectin: BioMAP Diversity Plus: LPS Assay for Eselectin Biomarker Activity (AID 2283077); settings: primary human HUVEC with PBMC; actives raise or lower the signal
# Method in brief: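 E-selectin ELISA on LPS-stimulated endothelial cell/PBMC co-cultures, read 24 h post-treatment; gains and losses fitted against DMSO. Parallel SRB staining (0.1% SRB after 10% TCA fixation, 560 nm) flags overt cytotoxicity.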
# [17] = read-out: Interleukin-8 (IL8), CXCL8 (gene 3576); experiment: BSK_LPS_IL8: BioMAP Diversity Plus: LPS Assay for Interleukin-8 (IL8) Biomarker Activity (AID 2283078); settings: primary human HUVEC with PBMC; actives raise or lower the signal
# Method in brief: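 ELISA read-out of IL-8 after 24 h chemical treatment of LPS-activated endothelial/PBMC human primary co-cultures. Changes either up or down relative to DMSO; overt cytotoxicity checked by sulforhodamine B staining in parallel wells.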
# [18] = BSK_LPS_SRB: Viability Assessment in the BioMAP Diversity Plus: LPS Assay (AID 2283079); settings: primary human HUVEC with PBMC;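 note: total protein by sulforhodamine B absorbance as a cytotoxicity measure; measured one day after compound addition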
# Method in brief: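 SRB viability endpoint: cells fixed with 10% TCA, stained with 0.1% SRB, read at 560 nm, 24 h post-dose. HUVEC/PBMC co-culture; signal change in either direction scored relative to DMSO.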
# Sequence of E-selectin (Homo sapiens) (P16581 whole entry, looked up): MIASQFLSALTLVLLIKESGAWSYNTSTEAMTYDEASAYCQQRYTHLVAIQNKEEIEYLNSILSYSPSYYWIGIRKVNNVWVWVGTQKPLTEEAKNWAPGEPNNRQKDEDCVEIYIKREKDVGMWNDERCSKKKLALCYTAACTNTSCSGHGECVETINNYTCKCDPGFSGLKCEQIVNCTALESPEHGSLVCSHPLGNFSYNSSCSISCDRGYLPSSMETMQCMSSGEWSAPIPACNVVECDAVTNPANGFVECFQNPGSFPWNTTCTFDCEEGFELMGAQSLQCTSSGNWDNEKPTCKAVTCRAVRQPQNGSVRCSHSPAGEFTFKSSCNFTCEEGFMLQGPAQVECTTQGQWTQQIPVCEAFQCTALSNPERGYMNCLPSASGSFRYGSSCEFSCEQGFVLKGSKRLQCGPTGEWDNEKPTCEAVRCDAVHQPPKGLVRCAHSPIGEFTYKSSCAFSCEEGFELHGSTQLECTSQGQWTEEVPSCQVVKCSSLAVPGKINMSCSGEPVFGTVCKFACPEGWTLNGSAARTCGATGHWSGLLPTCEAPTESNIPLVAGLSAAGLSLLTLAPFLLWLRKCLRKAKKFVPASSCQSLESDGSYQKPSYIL
smiles,measurement,setting,value
CCC(=O)Nc1ccc(Cl)c(Cl)c1,outcome,[1],inactive
same,outcome,[2],inactive
same,outcome,[3],inactive
same,outcome,[4],inactive
same,outcome,[5],inactive
same,outcome,[6],inactive
same,outcome,[7],inactive
same,outcome,[8],inactive
same,outcome,[9],inactive
same,outcome,[10],inactive
same,outcome,[11],inactive
same,outcome,[12],inactive
same,outcome,[13],inactive
same,outcome,[14],inactive
same,outcome,[15],inactive
same,outcome,"CD40, CD40 (gene 958)",inactive
same,outcome,[16],inactive
same,outcome,[17],inactive
same,outcome,[18],inactive
CN1COCN(Cc2cnc(Cl)s2)C1=N[N+](=O)[O-],outcome,[1],inactive
same,outcome,[2],inactive
same,outcome,[3],inactive
same,outcome,[4],inactive
same,outcome,[5],inactive
same,outcome,[6],inactive
same,outcome,[7],inactive
same,outcome,[8],inactive
same,outcome,[9],inactive
same,outcome,[10],inactive
same,outcome,[11],inactive
same,outcome,[12],inactive
same,outcome,[13],inactive
same,outcome,[14],inactive
same,outcome,[15],inactive
same,outcome,"CD40, CD40 (gene 958)",inactive
same,outcome,[16],inactive
same,outcome,[17],inactive
same,outcome,[18],inactive
CC(C)[C@H](C(=O)O[C@H](C#N)c1cccc(Oc2ccccc2)c1)c1ccc(Cl)cc1,outcome,[1],inactive
same,outcome,[2],inactive
same,outcome,[3],inactive
same,outcome,[4],inactive
same,AC50,[5],3.97 µM (active)
same,outcome,[6],inactive
same,outcome,[7],inactive
same,outcome,[8],inactive
same,outcome,[9],inactive
same,outcome,[10],inactive
same,outcome,[12],inactive
same,outcome,[13],inactive
same,outcome,[14],inactive
same,outcome,[15],inactive
same,outcome,"CD40, CD40 (gene 958)",inactive
same,AC50,[16],7.16 µM (active)
same,AC50,[17],5.9 µM (active)
same,outcome,[18],inactive
